Source: ChEMBL document CHEMBL3988442, “University of Dundee, Small-Polar-MMV Screening Library” (2021)
For part of these data: Measured potencies and affinities stand elsewhere.

How the values were obtained:
Design in all cases: scale not given: direction of the effect not stated beside the values
[1] = target: Protein translocase subunit SecA (Escherichia coli (strain K12)) (UniProt P10408); assay: Assay to Identify E. coli SecA ATPase Inhibitors; assay type: functional; conditions: 30 µM
[2] = target: T1, Ubiquitin-activating enzyme e1, putative (Leishmania donovani (strain BPK282A1)) (UniProt E9BSI1); assay: Leishmania donovani Ubiquitin Activating Enzyme (LdE1); assay type: functional; conditions: 30 µM
T1 sequence (whole entry): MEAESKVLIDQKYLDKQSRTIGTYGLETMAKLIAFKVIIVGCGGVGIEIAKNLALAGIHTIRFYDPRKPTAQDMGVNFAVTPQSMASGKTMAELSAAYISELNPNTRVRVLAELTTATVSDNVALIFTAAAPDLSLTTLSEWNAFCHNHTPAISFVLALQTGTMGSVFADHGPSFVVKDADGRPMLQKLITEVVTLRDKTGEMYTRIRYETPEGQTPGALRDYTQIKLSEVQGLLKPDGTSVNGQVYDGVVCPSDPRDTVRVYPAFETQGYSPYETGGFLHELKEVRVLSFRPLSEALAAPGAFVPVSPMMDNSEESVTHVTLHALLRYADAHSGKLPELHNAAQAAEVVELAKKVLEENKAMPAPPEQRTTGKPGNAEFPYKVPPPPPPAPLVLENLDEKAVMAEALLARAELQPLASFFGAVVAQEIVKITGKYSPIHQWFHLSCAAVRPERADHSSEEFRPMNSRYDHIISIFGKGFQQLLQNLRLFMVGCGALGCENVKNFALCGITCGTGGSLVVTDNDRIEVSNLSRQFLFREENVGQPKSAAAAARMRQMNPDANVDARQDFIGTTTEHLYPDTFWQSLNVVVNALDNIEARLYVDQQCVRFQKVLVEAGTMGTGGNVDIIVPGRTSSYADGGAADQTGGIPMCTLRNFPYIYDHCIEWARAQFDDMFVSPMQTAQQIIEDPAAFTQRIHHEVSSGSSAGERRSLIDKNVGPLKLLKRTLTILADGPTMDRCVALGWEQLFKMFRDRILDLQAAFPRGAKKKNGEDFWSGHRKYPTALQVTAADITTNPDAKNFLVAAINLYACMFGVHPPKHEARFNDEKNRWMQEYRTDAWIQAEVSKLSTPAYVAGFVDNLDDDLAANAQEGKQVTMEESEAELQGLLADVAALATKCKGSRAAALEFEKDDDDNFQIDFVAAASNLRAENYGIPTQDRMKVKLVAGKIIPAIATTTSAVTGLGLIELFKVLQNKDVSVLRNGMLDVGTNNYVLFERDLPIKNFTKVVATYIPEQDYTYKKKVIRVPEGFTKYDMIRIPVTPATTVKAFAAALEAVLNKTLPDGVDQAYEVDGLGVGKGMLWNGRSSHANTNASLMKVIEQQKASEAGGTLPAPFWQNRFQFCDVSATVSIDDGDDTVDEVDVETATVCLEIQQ

[3] = target: AMP-activated protein kinase, AMPK (Homo sapiens) (UniProt P54646+O43741+P54619+Q9UGJ0+Q9Y478+Q13131+Q9UGI9); assay: AMP-dependent Kinase enzyme assay. An in vitro enzyme assay that detects ADP turnover that is directly proportional to AMPK activity. This uses naive AMPK that is activated during the assay with MK-8722; assay type: functional; conditions: 30 µM
[4] = target: Sialic acid-binding Ig-like lectin 9 (Homo sapiens) (UniProt Q9Y336); assay: Hs-Siglec9 ALPHAscreen SOP 20170721; conditions: 10 µM
Sialic acid-binding Ig-like lectin 9 (Homo sapiens), sequence (Q9Y336 whole entry): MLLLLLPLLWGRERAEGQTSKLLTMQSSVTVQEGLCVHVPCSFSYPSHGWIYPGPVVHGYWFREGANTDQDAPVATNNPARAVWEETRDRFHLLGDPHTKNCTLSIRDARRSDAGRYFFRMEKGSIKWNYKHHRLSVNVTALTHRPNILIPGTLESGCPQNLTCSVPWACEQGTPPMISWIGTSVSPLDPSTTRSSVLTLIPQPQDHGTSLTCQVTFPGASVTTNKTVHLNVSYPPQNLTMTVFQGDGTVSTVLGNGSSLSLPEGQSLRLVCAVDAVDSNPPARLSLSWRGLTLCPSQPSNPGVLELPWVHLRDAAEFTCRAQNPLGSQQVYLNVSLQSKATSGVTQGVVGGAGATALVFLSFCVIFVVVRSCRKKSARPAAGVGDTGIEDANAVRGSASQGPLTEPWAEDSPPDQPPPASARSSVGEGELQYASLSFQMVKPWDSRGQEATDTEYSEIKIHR

Trypanosoma cruzi = assay: Trypanosoma cruzi phosphomannomutase and mannose-1-phosphate guanylyltransferase assay; assay type: functional; conditions: 10 µM
[5] = target: T2, Arginase-2, mitochondrial (Homo sapiens) (UniProt P78540); assay: in vitro enzyme assay to detect the production of urea directly proportional to the activity of Arginase II; assay type: functional; conditions: 33.3 µM; further: in the data most compounds retested in dose-response had high values
T2 sequence (whole entry): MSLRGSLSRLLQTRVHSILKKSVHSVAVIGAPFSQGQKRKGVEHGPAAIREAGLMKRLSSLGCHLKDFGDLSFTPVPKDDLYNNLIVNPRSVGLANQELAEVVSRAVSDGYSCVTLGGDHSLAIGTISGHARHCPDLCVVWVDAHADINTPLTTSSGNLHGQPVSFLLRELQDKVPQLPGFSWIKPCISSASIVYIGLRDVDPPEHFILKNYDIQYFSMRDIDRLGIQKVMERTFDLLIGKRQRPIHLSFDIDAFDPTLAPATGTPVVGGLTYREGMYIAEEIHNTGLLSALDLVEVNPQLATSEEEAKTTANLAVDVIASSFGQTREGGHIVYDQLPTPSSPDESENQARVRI

[6] = target: T3, Proteasome subunit beta (Trypanosoma cruzi) (UniProt O96673); assay: Trypanosoma cruzi proteasome chymotrypsin-like activity (TcProtChymo) assay.; further: in the data most compounds retested in dose-response had high values; assay type: functional; conditions: 9.37 µM
T3 sequence (whole entry): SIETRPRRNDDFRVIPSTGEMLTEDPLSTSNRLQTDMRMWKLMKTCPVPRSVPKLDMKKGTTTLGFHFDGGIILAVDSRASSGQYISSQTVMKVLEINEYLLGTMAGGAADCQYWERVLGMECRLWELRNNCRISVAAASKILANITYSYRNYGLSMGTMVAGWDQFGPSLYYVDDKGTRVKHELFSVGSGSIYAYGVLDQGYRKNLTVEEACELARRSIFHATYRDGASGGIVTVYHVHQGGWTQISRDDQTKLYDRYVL

Homo sapiens = species: Homo sapiens; assay: To identify inhibition of the IFN signalling (Jak-Stat) pathway via expression of an eGFP reporter gene under the control of an IFN-stimulated response element (ISRE) containing MxA promoter.; assay type: functional; conditions: 30 µM
[7] = target: T4, Tyrosyl-tRNA synthetase, putative (Trypanosoma cruzi (strain CL Brener)) (UniProt Q4DSP6); assay: Trypanosoma cruzi tyrosyl tRNA synthetase (TcYRS) _High Tyrosine SOP; assay type: functional; conditions: 30 µM; further: in the data most compounds retested in dose-response had high values
T4 sequence (whole entry): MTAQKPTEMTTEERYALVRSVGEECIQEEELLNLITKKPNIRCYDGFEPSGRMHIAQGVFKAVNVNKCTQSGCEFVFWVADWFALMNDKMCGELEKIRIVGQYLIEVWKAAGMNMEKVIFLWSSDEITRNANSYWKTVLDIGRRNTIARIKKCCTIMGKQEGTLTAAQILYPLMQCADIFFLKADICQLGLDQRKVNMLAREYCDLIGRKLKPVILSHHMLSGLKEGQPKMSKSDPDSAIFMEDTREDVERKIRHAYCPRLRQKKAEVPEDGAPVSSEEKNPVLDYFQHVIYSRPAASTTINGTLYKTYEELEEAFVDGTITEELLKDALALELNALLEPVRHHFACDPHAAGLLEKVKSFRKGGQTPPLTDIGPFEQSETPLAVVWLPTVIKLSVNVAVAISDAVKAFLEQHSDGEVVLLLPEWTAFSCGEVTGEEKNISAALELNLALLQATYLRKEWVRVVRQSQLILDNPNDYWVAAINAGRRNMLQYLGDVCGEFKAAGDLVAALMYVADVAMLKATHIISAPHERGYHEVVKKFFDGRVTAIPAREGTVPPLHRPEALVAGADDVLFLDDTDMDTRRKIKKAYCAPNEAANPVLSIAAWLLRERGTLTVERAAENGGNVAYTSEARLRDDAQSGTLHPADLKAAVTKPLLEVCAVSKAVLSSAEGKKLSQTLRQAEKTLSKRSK

[8] = target: T4, Tyrosyl-tRNA synthetase, putative (Trypanosoma cruzi (strain CL Brener)); assay: Trypanosoma cruzi tyrosyl tRNA synthetase (TcYRS) SOP; assay type: functional; conditions: 30 µM
[9] = target: Chromo domain-containing protein 1 (Saccharomyces cerevisiae (strain ATCC 204508 / S288c) (Baker's yeast)) (UniProt P32657); assay: ScCHD-1 Enzyme Inhibition Assay; assay type: functional; conditions: 30 µM; further: in the data most compounds retested in dose-response had high values
Chromo domain-containing protein 1 (Saccharomyces cerevisiae (strain ATCC 204508 / S288c) (Baker's yeast)), sequence (P32657 whole entry, the tested form may be a part): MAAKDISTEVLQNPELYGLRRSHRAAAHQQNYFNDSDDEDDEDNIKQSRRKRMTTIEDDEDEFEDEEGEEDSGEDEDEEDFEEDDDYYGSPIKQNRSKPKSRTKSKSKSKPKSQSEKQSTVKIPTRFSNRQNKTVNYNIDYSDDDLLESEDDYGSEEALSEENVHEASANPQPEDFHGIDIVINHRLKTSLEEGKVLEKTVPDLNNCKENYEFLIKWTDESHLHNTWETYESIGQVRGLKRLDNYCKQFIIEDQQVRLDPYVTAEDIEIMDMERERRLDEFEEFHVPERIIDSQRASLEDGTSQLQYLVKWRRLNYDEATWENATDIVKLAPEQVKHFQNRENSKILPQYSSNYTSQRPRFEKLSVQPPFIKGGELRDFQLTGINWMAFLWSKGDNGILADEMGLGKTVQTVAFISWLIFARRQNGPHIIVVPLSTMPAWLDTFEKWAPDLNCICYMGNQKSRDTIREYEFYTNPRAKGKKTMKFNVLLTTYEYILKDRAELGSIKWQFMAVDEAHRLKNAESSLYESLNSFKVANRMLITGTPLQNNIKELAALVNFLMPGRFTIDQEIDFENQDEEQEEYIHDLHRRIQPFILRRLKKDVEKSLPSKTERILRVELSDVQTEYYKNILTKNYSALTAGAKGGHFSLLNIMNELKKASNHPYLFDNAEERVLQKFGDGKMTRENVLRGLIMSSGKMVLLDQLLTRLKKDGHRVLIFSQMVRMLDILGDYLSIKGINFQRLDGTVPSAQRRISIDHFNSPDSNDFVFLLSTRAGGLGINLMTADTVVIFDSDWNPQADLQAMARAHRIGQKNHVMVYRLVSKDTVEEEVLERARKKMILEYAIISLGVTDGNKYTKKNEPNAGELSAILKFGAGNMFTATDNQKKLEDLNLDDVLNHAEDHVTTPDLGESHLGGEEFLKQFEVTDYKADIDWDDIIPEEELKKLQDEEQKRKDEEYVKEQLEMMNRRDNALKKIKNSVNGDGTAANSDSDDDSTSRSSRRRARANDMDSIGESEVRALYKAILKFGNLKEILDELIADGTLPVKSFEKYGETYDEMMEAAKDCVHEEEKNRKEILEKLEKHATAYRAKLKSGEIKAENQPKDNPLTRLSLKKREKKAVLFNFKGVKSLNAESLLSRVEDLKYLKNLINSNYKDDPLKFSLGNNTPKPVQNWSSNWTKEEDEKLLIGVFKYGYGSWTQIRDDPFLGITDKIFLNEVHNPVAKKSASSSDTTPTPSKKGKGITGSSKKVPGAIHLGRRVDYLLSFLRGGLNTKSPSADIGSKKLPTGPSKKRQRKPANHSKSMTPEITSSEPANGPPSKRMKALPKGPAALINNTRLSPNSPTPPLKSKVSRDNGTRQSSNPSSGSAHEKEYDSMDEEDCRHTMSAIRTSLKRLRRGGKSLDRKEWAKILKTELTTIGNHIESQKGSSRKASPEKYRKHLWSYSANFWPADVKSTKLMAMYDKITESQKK

Protein translocase subunit SecA (Escherichia coli (strain K12)), sequence (P10408 whole entry): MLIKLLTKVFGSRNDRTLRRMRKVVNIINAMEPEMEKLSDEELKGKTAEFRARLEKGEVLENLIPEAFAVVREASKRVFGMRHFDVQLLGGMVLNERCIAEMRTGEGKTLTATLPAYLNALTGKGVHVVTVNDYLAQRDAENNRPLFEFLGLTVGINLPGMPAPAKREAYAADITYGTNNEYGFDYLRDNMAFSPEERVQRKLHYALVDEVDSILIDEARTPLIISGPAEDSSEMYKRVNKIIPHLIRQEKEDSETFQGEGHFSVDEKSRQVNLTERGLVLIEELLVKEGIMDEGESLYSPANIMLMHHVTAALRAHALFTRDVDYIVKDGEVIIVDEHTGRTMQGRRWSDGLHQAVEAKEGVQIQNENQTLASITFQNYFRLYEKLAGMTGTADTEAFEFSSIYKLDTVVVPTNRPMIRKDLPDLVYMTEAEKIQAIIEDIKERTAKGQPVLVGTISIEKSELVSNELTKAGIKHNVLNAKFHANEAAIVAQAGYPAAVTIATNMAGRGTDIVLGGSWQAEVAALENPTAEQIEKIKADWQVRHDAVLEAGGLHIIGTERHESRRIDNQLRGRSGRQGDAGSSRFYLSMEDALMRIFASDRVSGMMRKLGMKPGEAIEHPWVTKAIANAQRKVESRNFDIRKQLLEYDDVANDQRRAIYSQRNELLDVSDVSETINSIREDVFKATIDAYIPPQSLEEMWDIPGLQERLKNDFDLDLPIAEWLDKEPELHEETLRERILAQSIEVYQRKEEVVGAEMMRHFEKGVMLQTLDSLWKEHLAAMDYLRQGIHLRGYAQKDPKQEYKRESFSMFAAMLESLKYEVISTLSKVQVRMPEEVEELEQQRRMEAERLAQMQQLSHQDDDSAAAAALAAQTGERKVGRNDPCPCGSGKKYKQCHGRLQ

SMILES	Percent Effect [1] [%]	Percent Effect [2] [%]	Percent Effect [3] [%]	Percent Effect [4] [%]	Percent Effect (Trypanosoma cruzi) [%]	Percent Effect [5] [%]	Percent Effect [6] [%]	Percent Effect (Homo sapiens) [%]	Percent Effect [7] [%]	Percent Effect [8] [%]	Percent Effect [9] [%]
Cc1cc(C)n(Cc2cccc(C(=O)NCCN3CCOCC3)c2)n1	6.23	5.2	-1.94	1.34	-6.59	-6.9	24.3	9.8	5.38	16.1	-2.63
Cc1cccc(CS(=O)(=O)NCC(O)Cc2ccccc2)c1 (stereo unspecified)	-3.31	5.48	-2.41	8.56	3.33	10.4	11.2	7.9	5.38	12.5	-5.28
CCN(Cc1ccc2c(c1)OCCO2)S(=O)(=O)N(C)C(C)C	-5.7	7.79	3.89	16	5.99	0.356	3.38	9.12	0	14.6	-6.79
Cc1cnn(C2CCCN(C(=O)c3cnc4ccccc4n3)C2)c1 (stereo unspecified)	-3.93	5.41	-4.84	2.3	1.04	-1.6	1.62	13	4.43	13.6	-3.95
COc1ncccc1NC(=O)C1CCN(S(C)(=O)=O)CC1	-2.31	15.6	-6.01	4.87	0.749	-0.356	6.42	15.1	6.8	21.9	-9.19
O=C(Cc1ccccc1F)N1CCN(C(=O)c2cccc(F)c2)CC1	0.735	7.89	-4.8	-9.01	-7.69	3.55	18.9	13.3	0	-59.7	27.2
